Consider 40 compounds from PubChem BioAssay.

Each structure is given as a SMILES string. A number with no mark means an inactive call. Activity calls are given as the source filed them. The rule behind the calls is not given here.

The test system of the test is Aerobactin synthetase IucA (Klebsiella pneumoniae, hypervirulent). As to the kind of experiment: biochemical IucA inhibition screen of LOPAC library by absorbance (AID 1346212).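 Note: 100% = no compound wells and 0% = no enzyme wells.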 The settings on record: IucA enzyme assay, absorbance (OD) readout; stronger effect = lower value;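 tested at 8 µM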.
By remaining activity is commonly meant the signal under treatment as a percentage of the control signal. As for `CC1(C)CCC2=C(O1)c1ccccc1C(=O)C2=O`, the remaining activity is 113%.

With `CN(C)C/C=C(/c1ccc(Br)cc1)c1cccnc1`, the remaining activity was 107%.

As to `CCC1(O)CC2CN(CCc3c([nH]c4ccccc34)[C@@](C(=O)OC)(c3cc4c(cc3OC)N(C)C3[C@]45CCN4CC=C[C@@](CC)([C@@H](OC(C)=O)[C@]3(O)C(=O)OC)[C@H]45)C2)C1` (stereo not given in full), the remaining activity was 102%.

Consider `O=C(O)CCC(C(=O)O)N1C(=O)c2ccccc2C1=O` (stereo not given), for which the remaining activity was 121%.

As for `O=C(CCCN1CCC(O)(c2cccc(C(F)(F)F)c2)CC1)c1ccc(F)cc1`, the remaining activity was 101%.

On to `N=S(=O)(O)Cc1noc2ccccc12`, for which the remaining activity is 121%.

As for `COc1ccccc1N1CCN(CCCNc2c(C)c(=O)n(C)c(=O)n2C)CC1`, the remaining activity is 96.4%.

With `CCN(c1nc(N)c(C(=O)N=C(N)N)nc1Cl)C(C)C`, the remaining activity is 109%.

Turning to `S=C(S)N1CCCC1`, the remaining activity was 83.6%.

As to `CC(C)Cn1cnc2c(N)nc3ccccc3c21`, the remaining activity is 102%.

As for `CC(=O)N1CCN(c2ccc(OC[C@H]3CO[C@](Cn4ccnc4)(c4ccc(Cl)cc4Cl)O3)cc2)CC1`, the remaining activity was 121%.

As for `Cc1cccc(C(=O)NCN2CCN(c3ccccc3C#N)CC2)c1`, the remaining activity is 123%.

For the compound `NC(Cc1cccc(-c2ccccc2CP(=O)(O)O)c1)C(=O)O` (stereo not given), the remaining activity was 103%.

For the compound `CCCn1c(=O)c2c(ncn2C)n(CCC)c1=O`, the remaining activity was 110%.

Regarding `CN1CC(=O)NC1=NC(=O)Nc1cccc(Cl)c1`, the remaining activity was 98.9%.

Turning to `O=C[C@H](Cl)[C@@H](O)[C@H](O)[C@H](O)CO`, the remaining activity is 101%.

`CCCCCCN(CCCCCC)C(=O)Cc1c(-c2ccc(F)cc2)[nH]c2ccccc12`: the remaining activity is 97.1%.

On to `NC(N)=N[C@@H](CCC(=O)O)C(=O)O`, for which the remaining activity was 115%.

Consider `CC(C)NCC(O)COc1ccc(CCOCC2CC2)cc1` (stereo not given), for which the remaining activity was 123%.

As for `CCCCCCCCCCCCCCCCCCOC[C@H](COP(=O)([O-])OCC[N+](C)(C)C)OC`, the remaining activity is 119%.

In the case of `CC(C(=O)O)c1ccc(CC2CCCC2=O)cc1` (stereo not given), the remaining activity was 120%.

For `O=C(O)c1cc(=O)cc(C(=O)O)[nH]1`, the remaining activity is 122%.

As for `CCCc1c(OCCCOc2ccc(OCC(=O)O)cc2)ccc(C(C)=O)c1O`, the remaining activity was 101%.

As to `COCc1nc2c([nH]1)c(=O)n(C)c(=O)n2CC(C)C`, the remaining activity is 112%.

Take `O=C1NCN(c2ccccc2)C12CCN(CCCC(c1ccc(F)cc1)c1ccc(F)cc1)CC2`: the remaining activity was 104%.

Take `CC(C)NC[C@H](O)COc1ccc(CC(N)=O)cc1`: the remaining activity is 115%.

For the compound `COc1ccccc1N1CCN(CCCCNC(=O)c2ccc3ccccc3c2)CC1`, the remaining activity was 118%.

For the compound `CCCCC#Cc1nc(N)c2ncn([C@@H]3O[C@H](C(=O)NCC)[C@@H](O)[C@H]3O)c2n1`, the remaining activity is 96.4%.

Turning to `COc1cc(/C=C(\C#N)C(=O)c2ccc(O)c(O)c2)cc(I)c1O`, the remaining activity is 85.4%.

Consider `C[C@H](NCCc1ccc(O)cc1)[C@H](O)c1ccc(O)cc1`, for which the remaining activity is 94.5%.

Consider `Oc1ccc(C2CNCc3sccc32)cc1O` (stereo not given), for which the remaining activity was 99.3%.

`Brc1c(Br)c(Br)c2n[nH]nc2c1Br`: the remaining activity is 120%.

For the compound `CC(=O)N[C@@H](Cc1c[nH]c2ccccc12)C(=O)OCc1cc(C(F)(F)F)cc(C(F)(F)F)c1`, the remaining activity was 117%.

For `Cn1cc(C(F)(F)F)nc1-c1ccc(OCC(O)CNCCOc2ccc(O)c(C(N)=O)c2)cc1` (stereo not given), the remaining activity was 96.8%.

On to `Nc1c(S(=O)(=O)O)cc(Nc2ccc(Nc3nc(Cl)nc(Nc4cccc(S(=O)(=O)O)c4)n3)c(S(=O)(=O)O)c2)c2c1C(=O)c1ccccc1C2=O`, for which the remaining activity was 100%.

With `Clc1nccc2c1ccc1ccccc12`, the remaining activity is 109%.

Turning to `OC[C@H]1O[C@H]([S-])[C@H](O)[C@@H](O)[C@@H]1O.[Au+]`, the remaining activity is 66.7% (active).

For the compound `CCCCCCCC/C=C\CCCCCCCC(=O)NCCO`, the remaining activity was 98.7%.

For the compound `CCCCCCCCCCCCCCSCC(=O)O`, the remaining activity was 105%.

`COc1ccc(NC(=O)c2ccc(-c3ccc(-c4noc(C)n4)cc3C)cc2)cc1N1CCN(C)CC1`: the remaining activity was 112%.
